Data: PubChem BioAssay AID1852 (Sanford-Burnham Center for Chemical Genomics, 2009)
About 1,100 (44%) of roughly 2,500 compounds were called active.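 The calls were made as follows: active = inhibition above 50% at 4 µM in the single-point screen; inactive = inhibition of 50% or less.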 So high a share suggests a set chosen from earlier hits. The list shows a part of the results.

assay: TNF-a-driven NF-kB reporter inhibitors, primary screen, selectivity assay for NOD1/NOD2 signaling inhibitor project, cell-based, HEK293T NF-kB-Luc, luminescence (AID 1852); conditions: TNF-a induced, 14 h, at 4 µM, hits give high values

| SMILES | inhibition |
| --- | --- |
| Cc1cc(C(=O)CSc2nc3ccccc3c(=O)n2C)c(C)n1Cc1ccc2c(c1)OCO2 | 69.5% (active) |
| C/C(=N\NC(=O)c1nnn(-c2nonc2N)c1-c1ccccc1)c1ccccc1O | 93.1% (active) |
| CCC(C)(C)c1ccc(OCCCC[n+]2cccc(C)c2)c(C(C)(C)CC)c1 | 41.5% (inactive) |
| Oc1ccc(N=Nc2ccc3c(c2)OCCO3)c2cccnc12 | 39.5% (inactive) |
| CCc1ccc(NC(=O)c2cnc(N3CCN(c4ccccn4)CC3)c3ccccc23)cc1 | 78.3% (active) |
| O=C(Nc1nc(-c2ccccn2)cs1)Nc1ccc(F)cc1F | 82.1% (active) |
| O=[N+]([O-])c1cccc(S(=O)(=O)Nc2nc3ccccc3nc2Nc2cccc(S(=O)(=O)N3CCCCC3)c2)c1 | 97.6% (active) |
| CC1CCCN(c2ncnc3c2cnn3-c2ccc(Cl)cc2)C1 (stereo not drawn) | 45.4% (inactive) |
| COc1cc(/C=N/Nc2nc3c(c(=O)n(C)c(=O)n3C)n2Cc2ccccc2)ccc1OC(=O)c1ccco1 | 52.5% (active) |
| O=S(=O)(Nc1nc2ccccc2nc1N1CCN(c2ccccc2F)CC1)c1ccc(Cl)cc1 | 86.2% (active) |
| CS(=O)(=O)N1CCC(C(=O)Nc2cc(Cl)c(Cl)cc2Cl)CC1 | 30.2% (inactive) |
| O=C(c1ccc(Cl)cc1)C1CCCN(Cc2cnn(-c3ccccc3)c2)C1 (stereo not drawn) | 5.5% (inactive) |
| O=c1nc(/C=C/c2ccccc2C(F)(F)F)cc(C(F)(F)F)[nH]1 | -14.4% (inactive) |
| COc1ccc(OC)c(S(=O)(=O)Nc2ccc(O)c3ccccc23)c1 | 62.6% (active) |
| O=C(O)CSc1cc(NS(=O)(=O)c2ccc(Cl)cc2)c2ccccc2c1O | 93.9% (active) |
| Cc1nc2cc(N3CCN(C)CC3)c(NC(=O)Cc3ccccc3)cc2c(=O)n1Cc1ccccc1 | -21.7% (inactive) |
| NC(=O)c1c(NC(=O)CCCC(=O)O)sc2c1CCCCCC2 | 16.7% (inactive) |
| Cc1nc([N+](=O)[O-])c(Br)n1CC(=O)c1ccc2ccccc2c1 | 25.6% (inactive) |
| COCCn1c(C)cc(C(=O)CSc2ncnc3sc4c(c23)CCC4)c1C | 14.2% (inactive) |
| COc1cc(/C=C2/C(=O)NN(c3cccc(Cl)c3)C2=O)cc(Br)c1O | 0.8% (inactive) |

| SMILES | inhibition |
| --- | --- |
| N#Cc1ccsc1NC(=O)c1cccc([N+](=O)[O-])c1 | 20.9% (inactive) |
| O=C(Nc1nccs1)c1sc2cc(Cl)ccc2c1Cl | 103% (active) |
| Cc1ccccc1-c1nc(CSc2nc3c(c(=O)[nH]2)CCC3)c(C)o1 | 59.5% (active) |
| CC1CCc2c(sc(NC(=O)/C=C/c3cccs3)c2C(=O)O)C1 (stereo not drawn) | 31.1% (inactive) |
| COc1ccc(-c2cc(N)n(S(=O)(=O)c3c(F)c(F)c(F)c(F)c3F)n2)cc1OC | 83.8% (active) |
| CN(C1=C(NC(=O)c2ccc(Cl)cc2)C(=O)c2ccccc2C1=O)c1ccccc1 | 21.3% (inactive) |
| Cc1ccc(NCC(=O)N/N=C\c2ccc([N+](=O)[O-])o2)cc1 | 35.7% (inactive) |
| COc1ccc(-c2csc3ncnc(NCCO)c23)cc1 | 49.8% (inactive) |
| O=C(NC1CCCCC1)C(c1cccnc1)N(C(=O)CCl)c1ccc(F)cc1 (stereo not drawn) | 69.8% (active) |
| O=C(Cc1ccc(Cl)cc1)Nc1ncc([N+](=O)[O-])s1 | 16.3% (inactive) |
| N=C1SCC(=O)N1c1ncc(Cc2ccccc2Cl)s1 | 97.5% (active) |
| CC1=CC(C)(C)Nc2ccc(OC(=O)CN3C(=O)CCC3=O)cc21 | 86.9% (active) |
| O=C1C=C(Nc2ccccc2O)c2ccccc2C1=O | 38.6% (inactive) |
| COC(=O)c1sccc1NC(=O)CSc1ccccc1NS(=O)(=O)c1cc(Cl)ccc1Cl | 39% (inactive) |
| COc1ccc(CC(=O)N(Cc2ccccc2)c2ccccc2)cc1S(=O)(=O)N1CCOCC1 | 13.5% (inactive) |
| Cc1ccc(Sc2c(C=O)c3ccccc3n2C)cc1 | 86.4% (active) |
| COc1cc(/C=C/c2ccc3cccc(OC)c3n2)c(OC(C)=O)c([N+](=O)[O-])c1 | 9.5% (inactive) |
| COC(=O)C(=Cc1ccc(OCc2ccc([N+](=O)[O-])cc2)c(OC)c1)C(=O)OC | 18% (inactive) |
| CC(C)(C)C(=O)/C(=C/c1ccc(Cl)cc1)n1cncn1 | 73.3% (active) |
| CC(C)(C)OC(=O)NCCc1nnc(S(=O)(=O)Cc2ccc(Cl)cc2Cl)o1 | 45.3% (inactive) |

| SMILES | inhibition |
| --- | --- |
| CC(/C=C/c1ccccc1)=N/NC(=O)c1cccc(Br)c1 | 13.3% (inactive) |
| CCN(CC)S(=O)(=O)c1cc(OC)ccc1N=Nc1ccc(O)c2ncccc12 | -1.5% (inactive) |
| COc1cc(-c2cc(C(=O)Nc3ccc(N4CCOCC4)cc3)c3ccccc3n2)cc(OC)c1OC | 21.8% (inactive) |
| COc1ccc(CCNc2oc(COc3ccccc3Cl)nc2C#N)cc1OC | 11.6% (inactive) |
| Clc1c(Cl)c(Cl)c2n[nH]nc2c1Cl | 26.8% (inactive) |
| Cc1cc(C)c(C)c(S(=O)(=O)N2CCN(c3ncnc4sc(C)c(C)c34)CC2)c1C | 75.3% (active) |
| FC(F)(F)c1cc(Sc2ccccc2)nc(-c2ccccn2)n1 | -4.1% (inactive) |
| CC(C)n1c(CN(C)Cc2ccccc2)nc2c1c(=O)n(C)c(=O)n2C | 38.7% (inactive) |
| COc1ccc(NC(=O)c2cc(-c3ccco3)nc3ccccc23)cc1S(=O)(=O)N1CCOCC1 | 45.6% (inactive) |
| Cc1nc(Sc2nnnn2C)c2c3c(sc2n1)CCC3 | 25.5% (inactive) |
| Cc1onc(-c2c(F)cccc2Cl)c1C(=O)Nc1nnc(C(F)(F)F)s1 | 48.9% (inactive) |
| Cc1cc(Br)ccc1NC(=O)c1cnc(N2CCN(c3ccccn3)CC2)c2ccccc12 | 73.3% (active) |
| Cc1c(C)c2ccc(OCC(=O)Nc3ccc(N4CCC(C)CC4)cc3)cc2oc1=O | 94.7% (active) |
| Cc1ccc(C(=O)Nc2ccccc2C(=O)O)cc1S(=O)(=O)Nc1ccccc1 | 76.6% (active) |
| CCC(=O)NC(/C=C/c1ccccc1)c1cc([N+](=O)[O-])c2cccnc2c1O (stereo not drawn) | 81.6% (active) |
| CCN(CC)S(=O)(=O)c1cccc(-n2c(O)c(C=Nc3ccccc3C(=O)O)c3ccccc3c2=O)c1 | 70.1% (active) |
| CCc1nnc(NC(=O)c2ccc(Cl)c(S(=O)(=O)N3CCc4ccccc43)c2)s1 | 53.5% (active) |
| Cc1csc2ncnc(N3CCN(S(=O)(=O)c4cccc(C(F)(F)F)c4)CC3)c12 | 44.4% (inactive) |
